Bioassay records: PubChem BioAssay, Broad Institute
NOMO-1 viab: STK33 inhibitor candidate reducing NOMO-1 cell viability. NOMO-1 AML viability, CellTiter-Glo luminescence, 72 h. inhibition, % (test concentration not listed). 37,000 compounds, 7.5% hits. AID 2330; in the data active = inhibition above about 80%
ROS inducer: inducers of reactive oxygen species in cancer cells; U2OS ROS induction, H2DCF-DA fluorescence; ROS induction (% of piperlongumine), % at 10 µM; 46,000 compounds, 2% hits; in the data active = ROS induction above about 79%, passing the limit was not always enough;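 also: 0% = DMSO vehicle median and 100% = reference compound median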
* = called active by the depositor; ? = inconclusive; . = not tested or not shown. This is one part of a sample in which hits are shown more often than they occur.

SMILES | NOMO-1 viab | ROS inducer
C[C@H]1CN([C@@H](C)CO)C(=O)c2cc(NC(=O)CCCCCC(=O)Nc3ccccc3N)ccc2O[C@@H]1CN(C)Cc1ccncc1 | 19 | 15
Cc1cc(C)cc(NC(=O)CSc2nnc(N)s2)c1 | 11 | .
CN(C)CCNc1nc2c(c(=O)n(C)c(=O)n2C)n1Cc1ccccc1Cl | 15 | .
Cc1cc2nc(-c3ccc(C)c(NC(=O)COc4ccc([N+](=O)[O-])cc4)c3)oc2cc1C | 94* | -3
Cc1noc(C)c1S(=O)(=O)Nc1ccc2c(c1)CC(=O)N([C@@H](C)CO)C[C@@H](C)[C@@H](CN(C)Cc1ccc3c(c1)OCO3)O2 | 14 | -6
COc1ccc(S(=O)(=O)N(C)C[C@H]2Oc3ccc(NS(=O)(=O)c4ccc(F)cc4)cc3CC(=O)N([C@H](C)CO)C[C@H]2C)cc1 | 19 | 4
CC(C)NC(=O)N(C)C[C@H]1Oc2ccc(NC(=O)CCCN(C)C)cc2C(=O)N([C@@H](C)CO)C[C@H]1C | -5 | -7
C[C@@H]1CCCCO[C@H](CN(C)Cc2ccc(Cl)c(Cl)c2)[C@@H](C)CN([C@H](C)CO)C(=O)c2cc(NC(=O)Cc3ccccc3)ccc2O1 | 44 | 25
COc1ccc(S(=O)(=O)Nc2cccc3c2O[C@H](CN(C)C(=O)Nc2ccc(F)cc2)[C@@H](C)CN([C@H](C)CO)C3=O)cc1 | 12 | 6
C/C=C/[C@H](CC(=O)N1Cc2ccccc2C[C@H]1CO)[Si](C)(C)c1ccc(OC)cc1 | . | 94*
Cc1cccc(CN(C)C[C@H]2OCc3cnnn3CCCC(=O)N([C@H](C)CO)C[C@H]2C)c1 | . | 17
CCOC(=O)C(C)Sc1ncnc2c1nnn2-c1ccc(OC)cc1 (stereo not drawn) | . | 179*
CC(=O)OC1/C=C(/C(=O)O)CC/C=C(/C)C(=O)/C=C\C1(C)C (stereo not drawn) | 120* | 90*
Cc1nccn1-c1c2c(c(C#N)c3nc4ccccc4n13)CCCC2 | . | 11
C[C@@H]1CN([C@H](C)CO)C(=O)Cc2cc(NC(=O)Nc3ccc4c(c3)OCO4)ccc2O[C@@H]1CN(C)Cc1ccc(Oc2ccccc2)cc1 | 119* | 4
COC(=O)c1ccc([C@@H]2C=C(C(=O)N3CCN(Cc4ccc5c(c4)OCO5)CC3)O[C@H](OCc3ccc(CO)cc3)C2)cc1 | . | 100*
COc1cc2c(cc1OC)N1C(=O)C[C@]34C=CCN5CC[C@@H]2[C@@H](CC3)[C@]514 | . | 86*
Cc1cc(-c2nc(C(=O)N3CCCCC3)cs2)no1 | . | -22
C=CC(C)(C)c1[nH]cnc1/C=C1\NC(=O)C(C(C)C)NC1=O (stereo not drawn) | 106* | 2
C[C@H](CO)N1C[C@H](C)[C@@H](CN(C)Cc2ccc(-c3ccccc3)cc2)Oc2c(NS(=O)(=O)c3ccc(F)cc3)cccc2C1=O | 28 | 63
Cc1ccc(S(=O)(=O)Nc2ccc3c(c2)C(=O)N([C@H](C)CO)C[C@H](C)[C@@H](CN(C)Cc2ccc(C(=O)Nc4ccccc4N)cc2)O3)cc1 | 27 | 13
CCOC(=O)c1c(C)oc2ccc(OCC(=O)c3ccc(Cl)cc3)cc12 | 8 | ?
COc1ccc(S(=O)(=O)n2nc(OC(=O)C(C)(C)C)cc2N)cc1 | 48 | 5
CCOC(=O)c1nn(-c2cccc(Cl)c2)cc(Sc2ccc(Cl)cc2)c1=O | . | 54
CS(=O)(=O)N(CC(=O)Nc1ccc(Br)cc1)c1cc(Cl)cc(Cl)c1 | 20 | 9
SMILES | NOMO-1 viab | ROS inducer
CCOc1cc(S(=O)(=O)NCc2cccnc2)ccc1Cl | 28 | 75
COc1ccc2nc(Nc3nc(C)c(CCC(C)C)c(=O)[nH]3)nc(C)c2c1 | 66 | ?
O=C1NCC2(CCN(CCc3ccccc3)CC2)O1 | -10 | -1
C[C@H]1CN([C@@H](C)CO)C(=O)Cc2cc(NC(=O)Nc3ccc(F)cc3)ccc2O[C@@H]1CN(C)Cc1ccc(-c2ccccc2)cc1 | 106* | 22
Cc1ccc(S(=O)(=O)Nc2ccc3c(c2)CC(=O)N([C@@H](C)CO)C[C@H](C)[C@@H](CN(C)Cc2ccccc2)O3)cc1 | 91* | 28
C[C@H]1CN([C@@H](C)CO)C(=O)Cc2cc(NS(=O)(=O)c3ccccc3)ccc2O[C@H]1CN(C)Cc1ccc2c(c1)OCO2 | 4 | 55
COc1ccc(S(=O)(=O)Nc2ccc3c(c2)C(=O)N([C@@H](C)CO)C[C@H](C)[C@H](CN(C)C(=O)Nc2ccc(C(F)(F)F)cc2)O3)cc1 | 5 | 8
C[C@H]1CN([C@@H](C)CO)C(=O)c2cccc(NS(=O)(=O)c3ccc(F)cc3)c2O[C@@H]1CN(C)Cc1ccc(-c2ccccc2)cc1 | 20 | 105*
Cc1noc(C)c1S(=O)(=O)N(C)C[C@@H]1Oc2ccc(NC(=O)Nc3ccccc3)cc2CC(=O)N([C@H](C)CO)C[C@@H]1C | -7 | -7
COc1cc2c(cc1OC)[C@@H]1C(=O)c3ccc4c(c3O[C@@H]1CO2)CCC(C)(C)O4 | 44 | 8
COC(=O)CSc1nnc(-c2sc3ccccc3c2Cl)n1-c1ccc(OC)cc1 | 85* | ?
Cc1ccc(-c2cc(C(F)(F)F)n3nc(C(=O)NCc4ccco4)cc3n2)cc1 | 11 | 39
O=C(/C=C/c1ccc(O)c(O)c1)O[C@@H]1C[C@](O)(C(=O)O)C[C@@H](O)[C@H]1O | 16 | 0
C[C@@H]1CN([C@@H](C)CO)C(=O)c2cc(NC(=O)Cc3ccccc3)ccc2O[C@@H]1CN(C)Cc1ccccc1 | 25 | 8
COc1cc(NC(=O)CS(=O)(=O)Cc2ccccc2)c(OC)cc1Cl | 6 | -9
COc1ccc(S(=O)(=O)Nc2ccc3c(c2)C(=O)N([C@H](C)CO)C[C@H](C)[C@H](CN(C)S(=O)(=O)c2cn(C)cn2)O3)cc1 | 11 | -5
CC(NS(=O)(=O)c1ccccc1)C(=O)Nc1ccccc1C(F)(F)F (stereo not drawn) | 24 | -4
Cc1ccc2c(c1)c(-c1ccccc1)c(-c1ccccc1)n2CC(O)Cn1c(C)cc(C)nc1=O (stereo not drawn) | . | -5
CCOC(=O)COc1ccc2c(=O)c(-c3ccccc3OC)c(C(F)(F)F)oc2c1 | 93* | 69
C[C@H]1CN([C@@H](C)CO)C(=O)Cc2cc(NS(=O)(=O)c3ccc(F)cc3)ccc2O[C@@H]1CN(C)Cc1ccccc1 | 31 | 26
CC(C)C[C@@H](/C=C/S(C)(=O)=O)NC(=O)[C@H](CC(C)C)NC(=O)[C@H](CC(C)C)NC(=O)OCc1ccccc1 | 98* | 5
O=C(CSc1ncccn1)Nc1ccc(Cl)cc1 | 19 | -42
C[C@H]1CN([C@@H](C)CO)C(=O)c2cc(NS(C)(=O)=O)ccc2O[C@@H]1CN(C)C(=O)NC1CCCCC1 | 2 | 2
